From the supplement of paper PMC6135742
Where a name gives a salt, the structure may show the parent alone. ± gives the standard deviation of the averaged measurements. Over roughly 2,600 compounds, “MBP+ mature oligodendrocyte number relative to DMSO vehicle control” has its median near -0.34; the highest 2% begin near 13. Only a selection was taken, and the highest values are over-represented in it overall.

System: jimpy (Plp1 jimpy) mouse iPSC-derived oligodendrocyte progenitor cells
Test: MBP+ mature oligodendrocyte number relative to DMSO vehicle control (SDs above negative control mean); higher = more surviving jimpy oligodendrocytes (rescue)
Settings: 10 µM; 3 days
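Also: 10 µM single dose with 3-day oligodendrocyte differentiation.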

SMILES	MBP+ mature oligodendrocyte number
COC(=O)C1=CO[C@@H](O)[C@@H]2C(CO)=CC[C@H]12 [Genipin]	3.27 ± 0.9
C=CC(=O)Nc1cccc(Nc2nc(Nc3ccc(Oc4ccnc(C(=O)NC)c4)cc3)ncc2F)c1	-6.27
CN1CCN(C(=O)c2cc3cc(Cl)ccc3[nH]2)CC1	1.14
N[C@@H](CC(=O)N1CCn2c(nnc2C(F)(F)F)C1)Cc1cc(F)c(F)cc1F [Sitagliptin phosphate monohydrate]	0.184
NCCOc1cc(C(=O)Nc2cc(OCCN)c3ccccc3n2)nc(C(=O)Nc2cc(OCCN)c3ccccc3n2)c1 [Pyridostatin trifluoroacetate salt]	-3.78
COc1ccccc1CN[C@H]1CCCN[C@H]1c1ccccc1	-0.711
CSc1c(C)c(SC)n2ccncc12 [Oltipraz metabolite M2]	-2.35
CC(C)NC[C@H](O)COc1ccc(CCOCC2CC2)cc1 [Levobetaxolol HCl]	9.7
CN(C)C(=O)Nc1cccc(-c2ccc(N(C)C)cc2)c1 [Atglistatin]	6.21
COc1cc2c[n+](C)c3c4cc5c(cc4ccc3c2cc1OC)OCO5 [Nitidine chloride]	< -4.47
N#CC1(c2ccc(NC(=O)c3cccnc3NCc3ccncc3)cc2)CCCC1 [Apatinib]	2.86
CN(C/C=C/C#CC(C)(C)C)Cc1cccc2ccccc12 [Terbinafine]	1.87
COc1ccc(CNCc2cccc3ccccc23)cc1	-1.56
CN(C/C=C/C#CC(C)(C)C)Cc1cccc2ccccc12 [Terbinafine HCl]	4.54
CN(Cc1ccc(C(C)(C)C)cc1)Cc1cccc2ccccc12 [Butenafine HCl]	21.1
CCC(=O)O[C@]1(C(=O)CCl)[C@@H](C)C[C@H]2[C@@H]3CCC4=CC(=O)C=C[C@]4(C)[C@@]3(F)[C@@H](O)C[C@@]21C [Clobetasol propionate]	12.8
CCC(=O)O[C@]1(C(=O)CCl)[C@@H](C)C[C@H]2[C@@H]3C[C@H](F)C4=CC(=O)C=C[C@]4(C)[C@@]3(F)[C@@H](O)C[C@@]21C [Halobetasol Propionate]	21.4
C[C@H]1C[C@H]2[C@@H]3CCC4=CC(=O)C=C[C@]4(C)[C@@]3(F)[C@@H](O)C[C@]2(C)[C@@]1(O)C(=O)CO [Betamethasone]	6.53 ± 6.4
C[C@@H]1C[C@H]2[C@@H]3C[C@H](F)C4=CC(=O)C=C[C@]4(C)[C@@]3(F)[C@@H](O)C[C@]2(C)[C@@]1(O)C(=O)CO [Flumethasone]	8.94
CCC(=O)OCC(=O)[C@@]1(OC(=O)CC)[C@@H](C)C[C@H]2[C@@H]3CCC4=CC(=O)C=C[C@]4(C)[C@@]3(Cl)[C@@H](O)C[C@@]21C [Beclomethasone dipropionate]	7.8
CCC(=O)O[C@]1(C(=O)SCF)[C@H](C)C[C@H]2[C@@H]3C[C@H](F)C4=CC(=O)C=C[C@]4(C)[C@@]3(F)[C@@H](O)C[C@@]21C [Fluticasone propionate]	8.9

SMILES	MBP+ mature oligodendrocyte number
CO[C@H]1C(=O)[C@]2(C)[C@@H](OC)C[C@H]3OC[C@@]3(OC(C)=O)[C@H]2[C@H](OC(=O)c2ccccc2)[C@]2(O)C[C@H](OC(=O)[C@H](O)[C@@H](NC(=O)OC(C)(C)C)c3ccccc3)C(C)=C1C2(C)C [Cabazitaxel]	-3.71
C=CCN1CCc2c(cc(O)c(O)c2Br)[C@@H](c2ccccc2)C1 [R(+)-6-Bromo-APB hydrobromide]	-2.95
Cc1ccc(C(=O)NCCCCCC(=O)Nc2ccccc2N)cc1	-5.76
NC(N)=NCc1cccc(I)c1 [m-Iodobenzylguanidine hemisulfate]	16.6
CCN(CC)CCn1c(=O)c(Cc2ccc(OC)cc2)nc2ccccc21 [Caroverine hydrochloride]	-0.211
Cc1ccc(S(=O)(=O)OCC(=O)Nc2ccc(C(=O)O)c(O)c2)cc1	2.29
CC[n+]1c(/C=C/C=C2/N(C)c3ccccc3C2(C)C)sc2ccccc21	< -4.47
Cc1cc(C(=O)NOCCO)c(Nc2ccc(I)cc2F)n(C)c1=O	-0.892
NCCNS(=O)(=O)c1cccc2c(Cl)cccc12 [A3 hydrochloride]	-2.82
Cc1nnc(C(=O)NC(C)(C)c2nc(C(=O)NCc3ccc(F)cc3)c(O)c(=O)n2C)o1 [Raltegravir (MK-0518)]	55.9
Cn1c(N2CCCCS2(=O)=O)nc(C(=O)NCc2ccc(F)cc2)c(O)c1=O	< -6.7
O=C(Nc1cccc(C(F)(F)F)c1)Nc1cc(S(=O)(=O)NC2CC2)ccc1-c1ccsc1	18.2
O=C(O)c1ccccc1Nc1cccc(C(F)(F)F)c1 [Flufenamic acid]	1.25
COc1cc(OC)cc(-c2cc3cnc(N)nc3nc2NC(=O)NC(C)(C)C)c1	-2.43
CC[C@H](NC(=O)c1c(C)c(-c2ccccc2)nc2ccccc12)c1ccccc1	-1.61
O=C1NC(=O)/C(=C\c2ccc3nccnc3c2)S1	-0.833
Clc1ccccc1C(c1ccccc1)(c1ccccc1)n1ccnc1 [Clotrimazole]	15.7 ± 1.2
FC(F)(F)c1ccccc1-n1ccnc1 [1-[2-(Trifluoromethyl)phenyl]imidazole]	-0.176
O=C(NCCO)c1cccc(-c2cc(Nc3ccc(OC(F)(F)F)cc3)ncn2)c1	-0.394
CC(=O)[C@H]1CC[C@H]2[C@@H]3CC=C4C[C@@H](OS(=O)(=O)O)CC[C@]4(C)[C@H]3CC[C@]12C [Pregnenolone sulfate sodium]	0.467
O=C1NC(=O)C(=Cc2ccc(-c3ccc(F)cc3)o2)S1 (stereo in doubt)	0.66

SMILES	MBP+ mature oligodendrocyte number
Clc1ccc(C(c2ccc(Cl)cc2)[n+]2ccn(CC(OCc3ccc(Cl)cc3Cl)c3ccc(Cl)cc3Cl)c2)cc1 (configuration not stated) [Calmidazolium chloride]	< -3.34
CC(C)OC(=O)C(C(=O)OC(C)C)=C1SC=CS1 [Malotilate]	19
CCN(C(=O)c1c(O)c2c(Cl)cccc2n(C)c1=O)c1ccccc1 [Laquinimod]	1.45
O=C(O)[C@H](CC(=O)N1C[C@H]2CCCC[C@H]2C1)Cc1ccccc1 [Mitiglinide calcium]	-1.54
COc1ccccc1N1CCN(CCN(C(=O)c2ccc(F)cc2)c2ccccn2)CC1 [p-MPPF dihydrochloride]	6.54
Cc1ccc(C(=O)Nc2ccc(S(=O)(=O)O)c3cc(S(=O)(=O)O)cc(S(=O)(=O)O)c23)cc1NC(=O)c1cccc(NC(=O)Nc2cccc(C(=O)Nc3cc(C(=O)Nc4ccc(S(=O)(=O)O)c5cc(S(=O)(=O)O)cc(S(=O)(=O)O)c45)ccc3C)c2)c1 [Suramin sodium salt]	-1.35
Cc1ccc(NC(=O)c2cccc(N(C)C)c2)cc1NC(=O)c1ccc(O)cc1	14.6
CNCc1ccc(C)c(NC(=O)c2ccc(Nc3nc(-c4ccccc4)c4ccccc4n3)cc2)c1	< -6.35
C[C@]12CC[C@@H]3c4ccc(O)cc4CC[C@H]3[C@@H]1CCC2=O [Estrone]	21.6 ± 26
C[C@]12CC[C@@H]3c4ccc(O)cc4CC[C@H]3[C@@H]1CC[C@@H]2O [beta-Estradiol]	3.17
C[C@]12CC[C@@H]3c4ccc(O)cc4CC[C@H]3[C@@H]1CC[C@@H]2O [Estradiol]	5.47
C[C@]12CC[C@@H]3c4ccc(O)cc4CC[C@H]3[C@@H]1C[C@@H](O)[C@@H]2O [Estriol]	-0.78
Nc1nc2ccc(Cl)cc2n2c(-c3ccccc3)nnc12	0.304
Oc1c2ccccc2c2c3c(cccc13)N=N2	-2.59 ± 1.1
CCCCCCCCCCCCCCCC(=O)OC[C@H](O)[C@H]1OC(=O)C(O)=C1O [L-Ascorbyl 6-palmitate]	-1.84
N[C@@H](Cc1cc(I)c(Oc2cc(I)c(O)c(I)c2)c(I)c1)C(=O)O [L-Thyroxine]	-1.06
N#Cc1ccc(C(c2ccc(C#N)cc2)n2cncn2)cc1 [Letrozole]	3.69
c1ccc(-c2ccc(C(c3ccccc3)n3ccnc3)cc2)cc1 (configuration not stated) [Bifonazole]	52.3
CC(N)(Cc1ccc(O)cc1)C(=O)O (racemic) [DL-alpha-Methyl-p-tyrosine]	1.37
O=C(/C=C/c1ccc(O)cc1)CC(=O)/C=C/c1ccc(O)cc1 [Bisdemethoxycurcumin]	0.659
